Measured values published in PubChem BioAssay (NCATS).
Inconclusive results are not listed. Activity calls are given as the source filed them. Calls follow the shape of the dose curve; as a rule, active = well fitted curve in the direction sought with a large enough effect; inconclusive = small, poorly fitted or top-dose-only effect, or another doubt; inactive = no such curve, though single readings can be large; an effect the other way counts as inactive or inconclusive.

Experiments:
HACAT = assay: qHTS assay to identify novel small-molecules to repurpose for Merkel cell carcinoma treatment (AID 1296009); details: MCC and control cell lines, CellTiter-Glo viability, 72 h; at 44.8 µM (top of the series) unless noted; also: nearly all actives have a fitted effect of over 60% in size
Procedure, shortened: (§1)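 qHTS format: cells treated with library compounds in DMSO across 8 (NPC) or 11 (MIPE) concentrations. Readout after 72 hr at 37 degree celsius was CellTiter-Glo luminescence.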

NIH3T3 = assay: as above; details: MCC and control cell lines, CellTiter-Glo viability, 72 h; at 44.8 µM (top of the series) unless noted
Procedure, shortened: as §1

C33A = assay: Primary qHTS to identify gynecologic anti-cancer compounds using libraries of approved drugs and bioactive compounds (AID 1345084); details: Gynecologic cancer cell panel viability, ATPlite luminescence, 48 h; series mostly up to 57.5 µM; also: % is scaled to controls: 0 for no effect and ±100 for the full control effect; nearly all actives have a fitted effect of over 55% in size
Procedure, shortened: (§2)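 Five-point cytotoxicity, 48 h drug exposure at 37 C, 5% CO2, on cells seeded 16 h beforehand. ATP content read by ATPlite luminescence.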

CAOV3 = assay: as above; details: Gynecologic cancer cell panel viability, ATPlite luminescence, 48 h; series mostly up to 57.5 µM
Procedure, shortened: as §2

CASKI = assay: as above; details: Gynecologic cancer cell panel viability, ATPlite luminescence, 48 h; series mostly up to 57.5 µM
Procedure, shortened: as §2

Es-2 = assay: as above; details: Gynecologic cancer cell panel viability, ATPlite luminescence, 48 h; series mostly up to 57.5 µM
Procedure, shortened: as §2

HeLa = assay: as above; details: Gynecologic cancer cell panel viability, ATPlite luminescence, 48 h; series mostly up to 57.5 µM
Procedure, shortened: as §2

Hek293T = assay: as above; details: Gynecologic cancer cell panel viability, ATPlite luminescence, 48 h, control line for the selectivity index; series mostly up to 57.5 µM
Procedure, shortened: as §2

JEG-3 = assay: as above; details: Gynecologic cancer cell panel viability, ATPlite luminescence, 48 h; series mostly up to 57.5 µM
Procedure, shortened: as §2

OV90 = assay: as above; details: Gynecologic cancer cell panel viability, ATPlite luminescence, 48 h; series mostly up to 57.5 µM
Procedure, shortened: as §2

PA-1 = assay: as above; details: Gynecologic cancer cell panel viability, ATPlite luminescence, 48 h; series mostly up to 57.5 µM
Procedure, shortened: as §2

SKOV3 = assay: as above; details: Gynecologic cancer cell panel viability, ATPlite luminescence, 48 h; series mostly up to 57.5 µM
Procedure, shortened: as §2

Tov-21-G = assay: as above; details: Gynecologic cancer cell panel viability, ATPlite luminescence, 48 h; series mostly up to 57.5 µM
Procedure, shortened: as §2

Tov112D = assay: as above; details: Gynecologic cancer cell panel viability, ATPlite luminescence, 48 h; series mostly up to 57.5 µM
Procedure, shortened: as §2

O=C(O)CCc1ccc(NCc2cccc3c2CCCN3CCOc2ccccc2)cc1F
inactive: outcome (HACAT) | outcome (NIH3T3) | Potency (C33A) | Potency (CAOV3) | outcome (CASKI) | Potency (Es-2) | Potency (HeLa) | Potency (Hek293T) | Potency (JEG-3) | Potency (OV90) | Potency (PA-1) | Potency (SKOV3) | Potency (Tov-21-G) | Potency (Tov112D)

CC1(C)CC[C@]2(C(=O)O[C@@H]3O[C@H](CO)[C@@H](O)[C@H](O)[C@H]3O)CC[C@]3(C)C(=CCC4[C@@]5(C)CC[C@H](O[C@H]6O[C@H](CO)[C@@H](O)[C@H](O[C@@H]7O[C@H](CO)[C@@H](O)[C@H](O)[C@H]7O)[C@H]6O)C(C)(C)C5CC[C@]43C)[C@@H]2C1 (stereo partly specified)
inactive: outcome (HACAT) inactive [at 9.27 µM] | outcome (NIH3T3) inactive [at 9.27 µM] | activity change, negative = cytotoxicity (C33A) 0.319% [at 11.6 µM] | activity change, negative = cytotoxicity (CAOV3) 1.94% [at 11.6 µM] | activity change, negative = cytotoxicity (CASKI) -7.8% [at 11.6 µM] | activity change, negative = cytotoxicity (Es-2) -1.42% [at 11.6 µM] | activity change, negative = cytotoxicity (HeLa) 11.5% [at 11.6 µM] | activity change, negative = cytotoxicity (Hek293T) 5.32% [at 11.6 µM] | activity change, negative = cytotoxicity (JEG-3) -9.09% [at 11.6 µM] | activity change, negative = cytotoxicity (OV90) -0.2% [at 11.6 µM] | activity change, negative = cytotoxicity (PA-1) 3.09% [at 11.6 µM] | activity change, negative = cytotoxicity (SKOV3) -4.14% [at 11.6 µM] | activity change, negative = cytotoxicity (Tov-21-G) -3.87% [at 11.6 µM] | activity change, negative = cytotoxicity (Tov112D) -5.45% [at 11.6 µM]

CC(C)(Oc1ccc(-c2nc3cc(Cl)ccc3s2)cc1)C(=O)O
inactive: outcome (HACAT) | outcome (NIH3T3)

C=CC(C)(O)CC/C=C(\C)C1CC=C(C)C(=O)O1 (stereo unspecified)
inactive: outcome (HACAT) | outcome (NIH3T3) | Potency (C33A) | Potency (CAOV3) | outcome (CASKI) | Potency (Es-2) | Potency (HeLa) | Potency (Hek293T) | Potency (JEG-3) | Potency (OV90) | Potency (PA-1) | Potency (SKOV3) | Potency (Tov-21-G) | Potency (Tov112D)

CC(=O)/C=C/C1(O)C(C)(C)CC(O)CC1(C)O (stereo unspecified)
inactive: outcome (HACAT) | outcome (NIH3T3) | Potency (C33A) | Potency (CAOV3) | outcome (CASKI) | Potency (Es-2) | Potency (HeLa) | Potency (Hek293T) | Potency (JEG-3) | Potency (OV90) | Potency (PA-1) | Potency (SKOV3) | Potency (Tov-21-G) | Potency (Tov112D)

COc1cc(/C=C/C(=O)O[C@H]2[C@@H]3C=CO[C@@H](O[C@@H]4O[C@H](CO)[C@@H](O)[C@H](O)[C@H]4O)[C@@H]3[C@@]3(CO)O[C@@H]23)ccc1O
inactive: outcome (HACAT) inactive [at 17.4 µM] | outcome (NIH3T3) inactive [at 17.4 µM] | Potency (C33A) | Potency (CAOV3) | outcome (CASKI) | Potency (Es-2) | Potency (HeLa) | Potency (Hek293T) | Potency (JEG-3) | Potency (OV90) | Potency (PA-1) | Potency (SKOV3) | Potency (Tov-21-G) | Potency (Tov112D)

CC(=O)OC[C@]12[C@@H](OC(=O)c3ccoc3)C[C@@H]3[C@@H](OC(C)=O)[C@]1(OC3(C)C)[C@@](C)(O)C[C@H](OC(=O)c1ccoc1)[C@@H]2OC(=O)c1ccoc1
inactive: outcome (HACAT) inactive [at 17.4 µM] | outcome (NIH3T3) inactive [at 17.4 µM] | Potency (C33A) | Potency (CAOV3) | outcome (CASKI) | Potency (Es-2) | Potency (HeLa) | Potency (Hek293T) | Potency (JEG-3) | Potency (OV90) | Potency (PA-1) | Potency (SKOV3) | Potency (Tov-21-G) | Potency (Tov112D)

C[C@@H]1O[C@@H](O[C@@H]2[C@@H](O)[C@H](O[C@@H]3[C@@H](O)[C@@H](O)[C@H](O[C@H]4[C@H](OC(=O)[C@]56CCC(C)(C)C[C@H]5C5=CCC7[C@@]8(C)C[C@H](O)[C@H](O[C@@H]9O[C@H](C(=O)O)[C@@H](O)[C@H](O)[C@H]9O)[C@@](C)(CO)C8[C@H](O)C[C@@]7(C)[C@]5(C)C[C@H]6O)O[C@@H](CO)[C@@H]4O)O[C@H]3C)OC[C@H]2O)[C@H](O)[C@H](O)[C@H]1O (stereo partly specified)
inactive: outcome (HACAT) inactive [at 9.27 µM] | outcome (NIH3T3) inactive [at 9.27 µM] | activity change, negative = cytotoxicity (C33A) 7.96% [at 6.55 µM] | activity change, negative = cytotoxicity (CAOV3) -1.08% [at 6.55 µM] | activity change, negative = cytotoxicity (CASKI) 4.5% [at 6.55 µM] | activity change, negative = cytotoxicity (Es-2) 7.92% [at 6.55 µM] | activity change, negative = cytotoxicity (HeLa) 5.7% [at 6.55 µM] | activity change, negative = cytotoxicity (Hek293T) 11.5% [at 6.55 µM] | activity change, negative = cytotoxicity (JEG-3) 3.64% [at 6.55 µM] | activity change, negative = cytotoxicity (OV90) 0.206% [at 6.55 µM] | activity change, negative = cytotoxicity (PA-1) 24% [at 6.55 µM] | activity change, negative = cytotoxicity (SKOV3) -4.92% [at 6.55 µM] | activity change, negative = cytotoxicity (Tov-21-G) 2.22% [at 6.55 µM] | activity change, negative = cytotoxicity (Tov112D) 5.57% [at 6.55 µM]

C=C1CCC2C(C)(C(=O)O)CCCC2(C)C1CC/C(C)=C\CO (stereo unspecified)
inactive: outcome (HACAT) | outcome (NIH3T3) | Potency (C33A) | Potency (CAOV3) | outcome (CASKI) | Potency (Es-2) | Potency (HeLa) | Potency (Hek293T) | Potency (JEG-3) | Potency (OV90) | Potency (PA-1) | Potency (SKOV3) | Potency (Tov-21-G) | Potency (Tov112D)

C[C@]1(OC(=O)/C=C/c2ccccc2)C[C@@H](O)[C@]2(O)C=CO[C@@H](O[C@@H]3O[C@H](CO)[C@@H](O)[C@H](O)[C@H]3O)[C@@H]21
inactive: outcome (HACAT) inactive [at 17.4 µM] | outcome (NIH3T3) inactive [at 17.4 µM] | Potency (C33A) | Potency (CAOV3) | outcome (CASKI) | Potency (Es-2) | Potency (HeLa) | Potency (Hek293T) | Potency (JEG-3) | Potency (OV90) | Potency (PA-1) | Potency (SKOV3) | Potency (Tov-21-G) | Potency (Tov112D)

Cc1oc2nc3c(c(NC(=O)CN4CCCC4=O)c2c1C)CCCC3
inactive: outcome (HACAT) | outcome (NIH3T3) | Potency (C33A) | Potency (CAOV3) | outcome (CASKI) | Potency (Es-2) | Potency (HeLa) | Potency (Hek293T) | Potency (JEG-3) | Potency (OV90) | Potency (PA-1) | Potency (SKOV3) | Potency (Tov-21-G)
